NPR1 antag – Natriuretic polypeptide receptor (hNpr1) antagonism - Primary qHTS. AID 1347048, 2019. Potency, µM (highest dose often 46.3 µM), for inactives: at the top dose activity change, negative = inhibition, hits mostly inhibitors. HEK293 hNpr1 GloSensor cGMP, ANP-stimulated luminescence. Atrial natriuretic peptide receptor 1 (Homo sapiens), P16066. 76,000 compounds, 1.6% hits; calls by dose curve; note: nearly all actives have a fitted effect of over 60% in size
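HEK293 cells stably expressing human Npr1 and cGMP GloSensor pGS-40F, loaded 2 h with 2% GloSensor reagent, given compound 30 min at room temperature. Luminescence read before and 20 min after 0.1 nM hNppA.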
FLuc inh – Firefly luciferase inhibition profiling of diverse chemical library using quantitative high-throughput screening; purified P. pyralis luciferase, luminescence, biochemical; Potency, µM (series often up to 115 µM), hits mostly inhibitors; 76,000 compounds, 2.5% hits; AID 1347043, 2019; note: nearly all actives have a fitted effect of over 65% in size
Target sequence (P08659 whole entry, looked up): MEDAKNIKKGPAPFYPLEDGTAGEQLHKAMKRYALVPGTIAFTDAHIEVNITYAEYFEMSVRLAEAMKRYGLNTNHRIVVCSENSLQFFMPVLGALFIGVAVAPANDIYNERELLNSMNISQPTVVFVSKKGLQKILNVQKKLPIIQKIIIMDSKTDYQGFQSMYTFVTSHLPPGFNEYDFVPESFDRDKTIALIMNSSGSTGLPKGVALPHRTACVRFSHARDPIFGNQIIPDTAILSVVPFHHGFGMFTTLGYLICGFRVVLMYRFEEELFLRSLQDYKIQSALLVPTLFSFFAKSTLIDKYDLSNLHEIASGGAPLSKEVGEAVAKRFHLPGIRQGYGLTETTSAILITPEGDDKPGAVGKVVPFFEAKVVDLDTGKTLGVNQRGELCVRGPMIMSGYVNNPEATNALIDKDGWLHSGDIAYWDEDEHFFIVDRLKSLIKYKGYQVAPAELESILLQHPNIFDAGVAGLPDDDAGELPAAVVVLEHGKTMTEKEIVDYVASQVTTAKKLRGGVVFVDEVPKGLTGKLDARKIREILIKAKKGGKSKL
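Inhibitors were tested against purified firefly luciferase in a biochemical, low-substrate format (both substrates at 10uM) and luminescence measured with a CCD imager.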
HEK cytotox – Cytotoxic Profiling in HEK 293 Cell Line of Diverse Libraries Using Quantitative High-Throughput Screening | Potency, µM (series often up to 115 µM), without a hit: at the highest dose activity change, negative = cytotoxicity, actives largely listed as inhibitors | 94,000 compounds, 6.6% hits | AID 1345083, 2018 | HEK 293 viability, ATP luminescence (CellTiter-Glo), 48-72 h; note: nearly all actives have a fitted effect of over 60% in size
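Viability of HEK 293 cells, plated at 250 cells/well, was judged by cellular ATP after compound treatment for 48 or 72 hr. Luminescence was imaged 10 min after CellTiter-Glo addition at room temperature.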
3T3 cytotox – Cytotoxic Profiling in NIH 3T3 Cell Line of Diverse Libraries Using Quantitative High-Throughput Screening. NIH 3T3 viability, CellTiter-Glo ATP luminescence, 48-72 h. Potency, µM (titrated, usually from 96.7 µM), without a hit: top-dose activity change, negative = cytotoxicity, usual class: inhibitors. AID 1345082, 2018. 94,000 compounds, 4.3% hits; note: nearly all actives have a fitted effect of over 55% in size
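Cells were seeded at 400 per well, treated with pin-transferred compound, and kept 48 or 72 hr at 37 °C before CellTiter-Glo addition and luminescence imaging of cellular ATP.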
An asterisk follows results filed as active; ! = not active in a repeat; [ ] = another dose, or the depositor's remark. Sampled rows, rich in hits. Any-hit rate of the full collection: about 11%. Unless noted, calls come from the whole dose curve; as a rule, active = well fitted curve in the direction sought with a large enough effect; inconclusive = small, poorly fitted or top-dose-only effect, or another doubt; inactive = no such curve, though single readings can be large; an effect the other way counts as inactive or inconclusive. % is set by controls: 0 for no effect and ±100 for the full control effect; potency is the fitted concentration of half-maximal effect.

Screening O=C(Nc1ccccc1)N1CCCC(c2nc(C3CCOCC3)no2)C1 (stereo not drawn) returned NPR1 antag -2%, FLuc inh inactive, HEK cytotox -5% and 3T3 cytotox -3%.
For Cn1cccc1CN1CCC(Oc2ccccc2-c2nc(-c3ccncc3)no2)C1 (stereo not drawn) the results were HEK cytotox inconclusive and 3T3 cytotox 40µM*.
Screening O=C(c1ccc2c(c1)OCO2)N1CCCC2(C1)Nc1cccnc1NC2=NC1CCCC1 (stereo not drawn) returned NPR1 antag -1%, FLuc inh inactive, HEK cytotox -26% and 3T3 cytotox -13%.
For COc1cccc(CN(Cc2ccccc2)[C@H]2C[C@H]3CCOC[C@@]3(c3ccccc3)C2)c1 the results were HEK cytotox inconclusive and 3T3 cytotox -21%.
C[C@@H]1C(=O)O[C@H]2[C@H]1CC[C@@]1(C)Cc3sc(Nc4ccc(C(=O)O)cc4)nc3[C@@H](C)[C@H]21 was read as NPR1 antag 13µM*, FLuc inh 1µM*, HEK cytotox -7%[172 µM] and 3T3 cytotox 0%[138 µM].
`COC(=O)NC1CCN(c2nccc(Nc3ccc(OC)cc3)n2)CC1` gave HEK cytotox inconclusive and 3T3 cytotox -33%.
CNC(=O)c1cc(C)nc2onc(C3CCCN3C(=O)c3ccncc3)c12 (stereo not drawn) was read as HEK cytotox -4% and 3T3 cytotox -22%.
C#CCN(C)C(=O)C[C@@H]1c2nc(NC(=O)CCCCC)sc2C[C@@H]2[C@](C)(CO)[C@H](O)CC[C@]21C was read as NPR1 antag -4%, FLuc inh inactive, HEK cytotox -12% and 3T3 cytotox -6%.
For CN(CCc1noc(C2CN(S(=O)(=O)c3cccnc3)C2)n1)C(=O)C1CC1 the results were HEK cytotox -6% and 3T3 cytotox -4%.
`COCC(=O)NC1CCCc2c1[nH]c1c(Cl)cccc21` (stereo not drawn) gave NPR1 antag 1%, FLuc inh inactive, HEK cytotox inconclusive and 3T3 cytotox -12%.
Screening COC(=O)[C@@H]1Cc2c([nH]c3ccccc23)[C@H]2C[C@@H](NCCO)C[C@@H](c3ccccc3)N21 returned NPR1 antag -16%[70.6 µM], FLuc inh inconclusive, HEK cytotox 40µM* and 3T3 cytotox 32µM*.
`COc1ccc(C(=O)NC2CCN(c3nccc(Nc4ccc(C)cc4)n3)CC2)cc1` gave HEK cytotox 35µM* and 3T3 cytotox inconclusive.
CN1CCC(OC2CCN(C(=O)CCCc3ccccc3)CC2)CC1 was read as NPR1 antag -6%, FLuc inh 28µM*, HEK cytotox -8% and 3T3 cytotox -23%.
`COCCNC(=O)C1(C)CCc2cnc(Nc3cccc(OC)c3)nc21` (stereo not drawn) gave NPR1 antag 1%[70.6 µM], FLuc inh inactive, HEK cytotox inconclusive and 3T3 cytotox inconclusive.
`COc1ccc(-c2ccc3ncc(Nc4cccc(Cl)c4)n3n2)cn1` gave NPR1 antag inconclusive, FLuc inh inactive, HEK cytotox 45µM* and 3T3 cytotox inconclusive.
Screening CC(C)C(=O)N1CCN(c2nccc(Nc3ccccc3Cl)n2)CC1 returned HEK cytotox 40µM* and 3T3 cytotox inconclusive.
Screening COc1ccc(NC(=O)Cn2cccc2-c2nc(-c3ccccc3)no2)cc1OC returned NPR1 antag 5%, FLuc inh inactive, HEK cytotox 32µM* and 3T3 cytotox 32µM*.
`COc1ccc(Nc2ccnc(N3CCC(NC(=O)c4ccccc4Cl)CC3)n2)cc1` gave HEK cytotox 40µM* and 3T3 cytotox inconclusive.
For Cc1noc(C)c1[S+](=O)([O-])NC1CCN(Cc2cccc(-c3cccs3)c2)CC1 the results were HEK cytotox 22µM*! and 3T3 cytotox 40µM*!.
Screening Cc1ccc(S(=O)(=O)Nc2nc3c(s2)C[C@]2(C)CC[C@@H]4[C@H](OC(=O)[C@H]4C)[C@H]2[C@@H]3C)cc1 returned NPR1 antag -2%, FLuc inh inconclusive, HEK cytotox -21% and 3T3 cytotox -23%.
